From the supplement of paper PMC10849652
Targets with a hit are over-represented here; the source holds about 8,800 in all. About 0.5% of all pairs of compound and target were hits.

Compound: C#Cc1cccc(Nc2ncnc3cc(OCCOC)c(OCCOC)cc23)c1 [erlotinib]
Test: log2 fold change, soluble protein after heating vs DMSO (PISA); higher = thermal stabilisation; K562 lysate, 10 uM; active = over 0.2 and 3.5 SD of the protein, either way, in both replicates (recomputed)
How it was run: (§1)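 Values give the log-two fold change in thermal stability against solvent controls, from duplicates. Crude K562 extract at 1 mg/mL protein, made by dounce homogenisation in PBS pH 7.4 with 1 mM MgCl2, was treated with 10 μM compound for 30 min. After 3 min heating across 48°C-58°C, aliquots were pooled, adjusted to 0.5% NP-40 at 4°C and centrifuged at 21,000xg for 90 min. The supernatant was measured by TMTpro 16plex LC-MS/MS with channel sums equalised.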

UniProt Q8TC12, sequence (Q8TC12 whole entry, looked up): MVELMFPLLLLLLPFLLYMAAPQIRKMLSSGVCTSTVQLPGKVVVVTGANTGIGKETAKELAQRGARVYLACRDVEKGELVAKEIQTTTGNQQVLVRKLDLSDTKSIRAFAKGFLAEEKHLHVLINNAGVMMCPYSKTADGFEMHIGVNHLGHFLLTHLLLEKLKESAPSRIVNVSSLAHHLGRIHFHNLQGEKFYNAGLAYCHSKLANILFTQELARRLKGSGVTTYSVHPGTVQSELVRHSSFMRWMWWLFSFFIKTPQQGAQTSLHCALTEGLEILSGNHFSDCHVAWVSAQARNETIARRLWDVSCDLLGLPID
UniProt Q7L0Q8, sequence (Q7L0Q8 whole entry, looked up): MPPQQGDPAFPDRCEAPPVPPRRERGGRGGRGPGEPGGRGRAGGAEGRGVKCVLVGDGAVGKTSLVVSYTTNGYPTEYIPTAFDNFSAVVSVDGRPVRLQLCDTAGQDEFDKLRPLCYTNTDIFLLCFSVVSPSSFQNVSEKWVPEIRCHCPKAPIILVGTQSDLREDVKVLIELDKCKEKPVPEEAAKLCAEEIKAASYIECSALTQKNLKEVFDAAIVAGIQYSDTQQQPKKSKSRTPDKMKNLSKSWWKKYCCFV
UniProt Q9NTN9, sequence (Q9NTN9 whole entry, looked up): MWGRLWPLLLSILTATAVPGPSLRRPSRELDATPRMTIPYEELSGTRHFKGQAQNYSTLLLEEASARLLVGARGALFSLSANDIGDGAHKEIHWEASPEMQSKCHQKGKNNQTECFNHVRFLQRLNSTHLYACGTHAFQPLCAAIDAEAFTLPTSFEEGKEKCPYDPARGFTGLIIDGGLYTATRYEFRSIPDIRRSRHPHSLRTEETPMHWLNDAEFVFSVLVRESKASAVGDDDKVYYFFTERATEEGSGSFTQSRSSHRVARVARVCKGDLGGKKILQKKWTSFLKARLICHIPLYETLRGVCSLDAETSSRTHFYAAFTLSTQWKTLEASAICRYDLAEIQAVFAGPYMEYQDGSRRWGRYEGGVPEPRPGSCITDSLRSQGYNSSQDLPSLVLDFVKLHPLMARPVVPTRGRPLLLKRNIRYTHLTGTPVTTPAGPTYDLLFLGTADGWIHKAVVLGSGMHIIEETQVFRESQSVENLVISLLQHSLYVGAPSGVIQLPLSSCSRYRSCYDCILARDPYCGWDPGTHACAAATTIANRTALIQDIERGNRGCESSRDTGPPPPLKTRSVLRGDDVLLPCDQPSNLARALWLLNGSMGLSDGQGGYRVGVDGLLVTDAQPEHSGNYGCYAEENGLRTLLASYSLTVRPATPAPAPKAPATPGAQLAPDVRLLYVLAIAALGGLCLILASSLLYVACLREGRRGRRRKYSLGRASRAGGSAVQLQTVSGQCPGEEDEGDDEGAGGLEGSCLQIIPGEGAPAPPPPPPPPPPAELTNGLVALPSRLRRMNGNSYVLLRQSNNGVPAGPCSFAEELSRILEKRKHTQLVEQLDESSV
UniProt P28702, sequence (P28702 whole entry, looked up): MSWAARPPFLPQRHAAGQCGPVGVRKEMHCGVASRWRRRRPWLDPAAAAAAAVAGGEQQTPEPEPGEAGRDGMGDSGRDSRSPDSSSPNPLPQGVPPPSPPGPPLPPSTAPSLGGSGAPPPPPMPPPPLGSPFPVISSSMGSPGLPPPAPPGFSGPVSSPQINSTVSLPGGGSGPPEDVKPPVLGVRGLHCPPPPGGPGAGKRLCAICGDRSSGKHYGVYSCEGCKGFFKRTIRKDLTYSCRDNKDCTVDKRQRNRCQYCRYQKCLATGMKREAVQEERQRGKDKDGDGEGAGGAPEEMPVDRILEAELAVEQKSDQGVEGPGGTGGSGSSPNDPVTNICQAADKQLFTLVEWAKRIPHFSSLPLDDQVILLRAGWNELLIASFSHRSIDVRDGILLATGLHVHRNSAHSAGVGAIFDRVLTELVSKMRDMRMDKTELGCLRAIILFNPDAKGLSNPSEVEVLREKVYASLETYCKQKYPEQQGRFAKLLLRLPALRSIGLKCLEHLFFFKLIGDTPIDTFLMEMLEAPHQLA
UniProt O75582, sequence (O75582 whole entry, looked up): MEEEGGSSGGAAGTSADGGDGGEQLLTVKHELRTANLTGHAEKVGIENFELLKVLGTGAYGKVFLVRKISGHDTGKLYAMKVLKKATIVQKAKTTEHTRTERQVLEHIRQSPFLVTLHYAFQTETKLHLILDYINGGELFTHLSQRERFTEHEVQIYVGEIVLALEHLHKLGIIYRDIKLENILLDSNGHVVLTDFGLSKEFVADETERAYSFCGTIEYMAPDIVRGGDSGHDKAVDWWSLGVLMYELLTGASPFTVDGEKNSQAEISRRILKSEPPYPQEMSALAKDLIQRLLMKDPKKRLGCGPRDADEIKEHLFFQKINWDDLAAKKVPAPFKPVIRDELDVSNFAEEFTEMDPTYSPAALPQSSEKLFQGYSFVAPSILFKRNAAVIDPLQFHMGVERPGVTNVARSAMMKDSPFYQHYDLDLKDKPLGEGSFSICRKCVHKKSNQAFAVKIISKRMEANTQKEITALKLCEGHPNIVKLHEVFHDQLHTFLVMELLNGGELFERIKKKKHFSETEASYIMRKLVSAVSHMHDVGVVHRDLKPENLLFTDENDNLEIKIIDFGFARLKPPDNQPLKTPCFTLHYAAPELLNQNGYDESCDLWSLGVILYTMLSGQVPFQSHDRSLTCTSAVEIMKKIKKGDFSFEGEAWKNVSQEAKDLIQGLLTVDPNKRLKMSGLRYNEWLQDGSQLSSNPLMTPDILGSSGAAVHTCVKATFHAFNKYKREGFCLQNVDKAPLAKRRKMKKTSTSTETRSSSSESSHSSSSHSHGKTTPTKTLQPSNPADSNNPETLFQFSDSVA
UniProt Q9Y4B4, sequence (Q9Y4B4 whole entry, looked up): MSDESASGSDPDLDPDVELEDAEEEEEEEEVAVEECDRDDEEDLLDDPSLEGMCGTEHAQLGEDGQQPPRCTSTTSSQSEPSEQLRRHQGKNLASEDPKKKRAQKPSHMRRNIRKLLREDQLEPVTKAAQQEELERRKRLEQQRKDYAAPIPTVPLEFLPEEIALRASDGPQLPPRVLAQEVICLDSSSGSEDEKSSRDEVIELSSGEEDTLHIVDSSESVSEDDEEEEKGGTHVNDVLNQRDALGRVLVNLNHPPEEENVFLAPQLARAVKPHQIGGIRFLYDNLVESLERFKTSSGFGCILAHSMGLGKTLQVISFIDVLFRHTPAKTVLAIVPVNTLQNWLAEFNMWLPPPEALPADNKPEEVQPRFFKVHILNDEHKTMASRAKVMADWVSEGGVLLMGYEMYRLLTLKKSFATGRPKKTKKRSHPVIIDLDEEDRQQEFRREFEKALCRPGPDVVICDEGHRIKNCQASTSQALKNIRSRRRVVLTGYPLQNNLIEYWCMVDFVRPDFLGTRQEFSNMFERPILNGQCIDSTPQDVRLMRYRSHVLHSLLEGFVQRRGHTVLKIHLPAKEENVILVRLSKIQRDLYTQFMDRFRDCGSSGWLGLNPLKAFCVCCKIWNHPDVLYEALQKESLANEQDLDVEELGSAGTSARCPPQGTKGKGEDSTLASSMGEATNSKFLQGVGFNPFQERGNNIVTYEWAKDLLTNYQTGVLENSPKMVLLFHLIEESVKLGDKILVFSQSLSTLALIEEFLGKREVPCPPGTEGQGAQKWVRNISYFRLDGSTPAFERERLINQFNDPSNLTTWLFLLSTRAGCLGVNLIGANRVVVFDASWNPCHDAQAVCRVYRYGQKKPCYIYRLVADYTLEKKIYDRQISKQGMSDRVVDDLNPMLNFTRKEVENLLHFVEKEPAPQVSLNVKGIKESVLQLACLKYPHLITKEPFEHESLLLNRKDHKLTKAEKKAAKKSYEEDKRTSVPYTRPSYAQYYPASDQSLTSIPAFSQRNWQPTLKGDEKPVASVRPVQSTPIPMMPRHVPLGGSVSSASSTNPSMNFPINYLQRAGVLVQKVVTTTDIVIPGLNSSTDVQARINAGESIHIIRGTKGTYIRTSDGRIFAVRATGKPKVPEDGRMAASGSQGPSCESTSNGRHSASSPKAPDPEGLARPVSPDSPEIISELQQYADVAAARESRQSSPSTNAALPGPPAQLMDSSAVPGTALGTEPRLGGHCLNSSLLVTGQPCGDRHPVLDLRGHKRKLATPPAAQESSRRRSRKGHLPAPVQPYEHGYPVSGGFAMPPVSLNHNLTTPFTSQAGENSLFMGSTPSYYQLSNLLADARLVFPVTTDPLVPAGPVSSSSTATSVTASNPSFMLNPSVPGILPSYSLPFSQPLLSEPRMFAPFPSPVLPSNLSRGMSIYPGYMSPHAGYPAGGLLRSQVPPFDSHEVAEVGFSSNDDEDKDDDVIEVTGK
UniProt Q96E14, sequence (Q96E14 whole entry, looked up): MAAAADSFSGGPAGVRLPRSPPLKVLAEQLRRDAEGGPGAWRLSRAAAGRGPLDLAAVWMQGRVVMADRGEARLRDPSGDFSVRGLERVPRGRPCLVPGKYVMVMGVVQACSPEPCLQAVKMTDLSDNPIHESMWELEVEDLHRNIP
UniProt Q99496, sequence (Q99496 whole entry, looked up): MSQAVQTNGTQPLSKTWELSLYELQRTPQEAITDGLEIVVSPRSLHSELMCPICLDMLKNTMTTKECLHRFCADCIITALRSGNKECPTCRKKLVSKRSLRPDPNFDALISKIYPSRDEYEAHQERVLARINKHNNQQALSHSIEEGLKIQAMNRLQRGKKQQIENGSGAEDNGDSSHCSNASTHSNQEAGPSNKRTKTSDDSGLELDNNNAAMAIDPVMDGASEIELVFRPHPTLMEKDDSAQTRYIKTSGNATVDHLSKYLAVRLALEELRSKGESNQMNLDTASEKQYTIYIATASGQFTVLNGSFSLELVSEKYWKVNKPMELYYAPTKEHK
UniProt Q96K19, sequence (Q96K19 whole entry, looked up): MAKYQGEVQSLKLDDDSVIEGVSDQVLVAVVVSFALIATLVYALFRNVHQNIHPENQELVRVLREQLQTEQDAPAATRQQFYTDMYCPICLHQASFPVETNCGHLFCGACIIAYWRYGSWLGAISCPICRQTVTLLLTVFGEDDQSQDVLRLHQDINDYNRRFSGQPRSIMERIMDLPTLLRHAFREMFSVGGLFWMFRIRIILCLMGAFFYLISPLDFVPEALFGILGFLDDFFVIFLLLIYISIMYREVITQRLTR

log2 fold change, inactive:
RAD54L2 (UniProt Q9Y4B4) 0.186
RMI2 (UniProt Q96E14) 0.051
SATB2 (UniProt Q9UPW6) -0.019
SCNM1 (UniProt Q9BWG6) 0.045
SERAC1 (UniProt Q96JX3) 0.004
RNF170 (UniProt Q96K19) 0.062
RPS6KA3 (UniProt P51812) -0.04
RHOU (UniProt Q7L0Q8) -0.052
RAD54L (UniProt Q92698) -0.026
RAB5IF isoform 5 (UniProt Q9BUV8) 0.193
RXRB isoform 3 (UniProt P28702) -0.025
RDH11 (UniProt Q8TC12) 0.018
SEMA4G isoform 2 (UniProt Q9NTN9) 0.005
RXRA (UniProt P19793) 0.102
RAP1B (UniProt F5GZG1) -0.028
RNF24 isoform 2 (UniProt Q9Y225) -0.146
QSER1, A0A3B3IRW6 -0.056
S100A6 (UniProt P06703) 0.045
RPS6KA5 (UniProt O75582) -0.036
RYR1 (UniProt P21817) -0.077
RNF17 (UniProt Q9BXT8) -0.055
RNF2 (UniProt Q99496) 0.061
RNPC3 (UniProt Q96LT9) 0.004
ROBO2 isoform 3 (UniProt Q9HCK4) 0.042

Compound: C/C(=N\NC(=O)C1=CC(=CC=C1)S(=O)(=O)N2CCOCC2)/C3=C(C=CC(=C3)Cl)O
Test: as above
How it was run: as §1

log2 fold change, inactive:
RAD54L2 (UniProt Q9Y4B4) -0.176
RMI2 (UniProt Q96E14) -0.246
SATB2 (UniProt Q9UPW6) -0.044
SAP30 (UniProt O75446) 0.06
RNF170 (UniProt Q96K19) -0.018
RPS6KA3 (UniProt P51812) -0.003
RHOU (UniProt Q7L0Q8) 0.07
RAB5IF isoform 5 (UniProt Q9BUV8) 0.021
RXRB isoform 3 (UniProt P28702) 0.006
RDH11 (UniProt Q8TC12) 0.087
SEMA4G isoform 2 (UniProt Q9NTN9) -0.137
RAD17 (UniProt O75943) 0.005
RHBDD1 (UniProt Q8TEB9) -0.476
RAP1B (UniProt F5GZG1) 0.332
QSER1, A0A3B3IRW6 0.025
S100A6 (UniProt P06703) 0.346
RPS6KA5 (UniProt O75582) -0.161
SELENOK (UniProt Q9Y6D0) -0.075
RUFY2 isoform 1 (UniProt Q8WXA3) -0.117
RNF2 (UniProt Q99496) -0.088
